Data published in PubChem BioAssay (NCI).
Values joined by “and” are separate entries in the source; they are usually repeats but may differ in a detail not shown here. Equal values may be shown once. Compounds without any hit were thinned out: in the full panel of roughly 79,000, 15% have a hit. Some structures have more than one record in an assay (separate samples or runs), and their calls can disagree. Active and inactive are the calls of the source. Rule as the data show it: active = growth inhibition above about 70%; inactive = the rest.

Experiments:
[1] = NCI Yeast Anticancer Drug Screen. Data for the rad50 strain (AID 155);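 also: 0% = growth of vehicle-only cultures of the same strain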; conditions: S. cerevisiae rad50 strain growth inhibition, stronger effect = higher value
Procedure, shortened: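 Relative growth inhibition (compound vs vehicle) was measured in yeast with a defined repair-gene alteration.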

[2] = NCI Yeast Anticancer Drug Screen. Data for the mec2-1 strain (AID 157); conditions: S. cerevisiae mec2-1 strain, stronger effect = higher value
Procedure, shortened: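 Test agents were screened against the mec2-1 yeast strain, with defined DNA repair or cell cycle alteration. Growth was scored as inhibition against vehicle-only controls.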

[3] = NCI Yeast Anticancer Drug Screen. Data for the sgs1 mgt1 strain (AID 161);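 also: 0% = growth of cultures given vehicle only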; conditions: S. cerevisiae sgs1 mgt1 strain, stronger effect = higher value
Procedure, shortened: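 Inhibition of yeast growth, normalised to vehicle-treated controls, is reported for a strain bearing genetic alterations in DNA damage repair.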

[4] = NCI Yeast Anticancer Drug Screen. Data for the cln2 rad14 strain (AID 165);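 also: 0% = growth equal to vehicle treated cultures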; conditions: S. cerevisiae cln2 rad14 strain, stronger effect = higher value
Procedure, shortened: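 Growth of compound-exposed yeast (cln2 rad14 genotype) measured and expressed as inhibition relative to vehicle.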

[5] = NCI Yeast Anticancer Drug Screen. Data for the bub3 strain (AID 167); conditions: S. cerevisiae bub3 mutant strain, stronger effect = higher value
Procedure, shortened: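 Screening used yeast with an engineered genetic alteration affecting cell cycle control. Compound-exposed cultures were compared with vehicle cultures, and reduced growth was taken as inhibition.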

[6] = NCI Yeast Anticancer Drug Screen. Data for the mlh1 rad18 strain (AID 175); conditions: S. cerevisiae mlh1 rad18 strain growth inhibition, stronger effect = higher value
Procedure, shortened: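 In this whole-cell yeast screen, a strain with altered DNA damage repair is challenged with compound, and its growth is measured against matched vehicle-treated controls.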

[7] = at 5.0 µM (retest, dose inferred, filed as 0.5)
[8] = at 50.0 µM (retest, dose inferred, filed as 5.0)

Measured: growth inhibition

OC1CCC(O)CC1 (stereo not given)
73.8% (active) and 21.8% (inactive): [1]; at 50.0 µM
inactive: [1]; [7] -1% | [1]; [8] 42% | [2]; [7] -3% | [2]; [8] 3% | [2]; at 50.0 µM 20.2% and -13.1% | [3]; [7] 0% | [3]; [8] 5% | [4]; [7] 2% | [4]; [8] -3% | [4]; at 50.0 µM 8.65% and -1.45% | [5]; [7] 0% | [5]; [8] 4% | [5]; at 50.0 µM 11% and -1.95% | [6]; [7] 0% | [6]; [8] 10% | [6]; at 50.0 µM 67.3% and 22%
70.2% (active) and -6.75% (inactive): [3]; at 50.0 µM

C=CC(=O)OCCOc1ccc(Cl)cc1Cl
active: [1]; [8] 98% | [2]; [8] 99% | [3]; [8] 98% | [3]; at 50.0 µM 73.2% | [4]; [8] 94% | [5]; [8] 97% | [6]; [8] 98% | [6]; at 50.0 µM 83.9%
inactive: [1]; [7] 1% | [1]; at 50.0 µM 57.2% | [2]; [7] 2% | [2]; at 50.0 µM 30.4% | [3]; [7] 6% | [4]; [7] -1% | [4]; at 50.0 µM -28.1% | [5]; [7] 12% | [5]; at 50.0 µM 24.2% | [6]; [7] 24%

COC(=O)C1OC(OC(C)=O)C(OC(C)=O)C(OC(C)=O)C1OC(C)=O (stereo not given)
inactive: [1]; [7] -4% | [1]; [8] 5% | [1]; at 50.0 µM 7.25% and 3.25% | [2]; [7] -6% | [2]; [8] 8% | [2]; at 50.0 µM 14.4% and 8.2% | [3]; [7] -5% | [3]; [8] 9% | [3]; at 50.0 µM 7.05% and 10.9% | [4]; [7] 1% | [4]; [8] -2% | [4]; at 50.0 µM -12.2% and 60.5% | [5]; [7] -4% | [5]; [8] 11% | [5]; at 50.0 µM -7.15% and 24.6% | [6]; [7] -7% | [6]; [8] 14% | [6]; at 50.0 µM 16% and 9.3%

OC1(C2C=CC=C2)c2ccccc2C=Cc2ccccc21
inactive: [1]; [7] 4% | [1]; [8] 51% | [2]; [7] 13% | [2]; [8] 48% | [2]; at 50.0 µM 10.7% | [3]; [7] 4% | [3]; [8] 54% | [4]; [7] -36% | [4]; at 50.0 µM 48.4% | [5]; [7] -14% | [5]; [8] -85% | [5]; at 50.0 µM 69.5% | [6]; [7] 9% | [6]; [8] 37%
active: [1]; at 50.0 µM 91% | [3]; at 50.0 µM 78.6% | [4]; [8] 70% | [6]; at 50.0 µM 89.6%

COc1cc(O)c2c(c1)C(=O)c1cc3c(c(O)c1C2=O)C(OC1OC(C)C(OC)C(O)C1OC)C(OC)C(C)(O)C3=O (stereo not given)
active: [1]; [7] 81% | [1]; [8] 98% | [1]; at 50.0 µM 98.8% and 90.6% | [2]; [8] 98% | [2]; at 50.0 µM 99.2% and 93% | [3]; [8] 98% | [3]; at 50.0 µM 99.5% and 92.3% | [4]; [8] 98% | [4]; at 50.0 µM 98.3% and 89.2% | [5]; [8] 98% | [5]; at 50.0 µM 99% and 90.5% | [6]; [8] 96% | [6]; at 50.0 µM 99.2% and 90.9%
inactive: [2]; [7] 24% | [3]; [7] 20% | [4]; [7] 22% | [5]; [7] -6% | [6]; [7] 29%

O=C(O)CSCc1ccc(Cl)cc1
inactive: [1]; [7] -2% | [1]; [8] 1% | [1]; at 50.0 µM 3.7% | [2]; [7] 2% | [2]; [8] -3% | [2]; at 50.0 µM -32.9% | [3]; [7] 2% | [3]; [8] 1% | [3]; at 50.0 µM -9.3% | [4]; [7] 0% | [4]; [8] -7% | [4]; at 50.0 µM 29.3% | [5]; [7] 2% | [5]; [8] 4% | [5]; at 50.0 µM 6.1% | [6]; [7] -1% | [6]; [8] -3% | [6]; at 50.0 µM -6.45%

CCCCCCCCC(Sc1n[nH]c(=O)[nH]c1=O)C(=O)OCC (stereo not given)
inactive: [1]; [7] 4% | [1]; [8] 35% | [2]; [7] 1% | [3]; [7] 4% | [3]; [8] 29% | [4]; [7] 1% | [5]; [7] -4% | [6]; [7] 3% | [6]; [8] 48%
active: [1]; at 50.0 µM 85.5% | [2]; [8] 70% | [2]; at 50.0 µM 89.7% | [3]; at 50.0 µM 91.6% | [4]; [8] 88% | [4]; at 50.0 µM 84.8% | [5]; [8] 88% | [5]; at 50.0 µM 88.5% | [6]; at 50.0 µM 89.5%

O=C1C(=Cc2ccc(O)cc2)N=C(c2ccccc2)N1n1c(-c2ccccc2)nc2ccccc2c1=O
inactive: [1]; [7] 2% | [1]; [8] 39% | [2]; [7] -2% | [2]; [8] 23% | [2]; at 50.0 µM 38.9% | [3]; [7] 9% | [3]; [8] 29% | [4]; [7] 18% | [4]; [8] 40% | [4]; at 50.0 µM 44.9% | [5]; [7] 12% | [5]; [8] 57% | [6]; [7] 12% | [6]; [8] 64%
active: [1]; at 50.0 µM 71% | [3]; at 50.0 µM 73.2% | [5]; at 50.0 µM 89.4% | [6]; at 50.0 µM 91.8%

CCCCCCCCCCCCCCCC[N+](C)(C)Cc1cnc[nH]1
active: [1]; [7] 99% | [1]; [8] 98% | [1]; at 50.0 µM 90.3% | [2]; [7] 99% | [2]; [8] 99% | [2]; at 50.0 µM 91.2% | [3]; [7] 98% | [3]; [8] 99% | [3]; at 50.0 µM 91.8% | [4]; [7] 95% | [4]; [8] 99% | [4]; at 50.0 µM 89.7% | [5]; [7] 99% | [5]; [8] 99% | [5]; at 50.0 µM 91% | [6]; [7] 98% | [6]; [8] 98% | [6]; at 50.0 µM 89.1%

O=C1OC(c2ccc(O)cc2)(c2ccc(O)cc2)c2cccc3cccc1c23
inactive: [1]; [7] 25% | [2]; [7] 11% | [3]; [7] 17% | [4]; [7] 14% | [5]; [7] 11% | [6]; [7] 23%
active: [1]; [8] 99% | [1]; at 50.0 µM 99% | [2]; [8] 99% | [2]; at 50.0 µM 99.2% | [3]; [8] 99% | [3]; at 50.0 µM 99% | [4]; [8] 99% | [4]; at 50.0 µM 98.9% | [5]; [8] 99% | [5]; at 50.0 µM 99% | [6]; [8] 99% | [6]; at 50.0 µM 98.3%

CCCC(C)NCCOC(=O)C(c1ccccc1)C1CCCCC1 (stereo not given)
inactive: [1]; [7] -11% | [1]; [8] 49% | [2]; [7] 3% | [2]; [8] 36% | [2]; at 50.0 µM 14.2% | [3]; [7] -3% | [3]; [8] 60% | [4]; [7] -2% | [4]; [8] 36% | [4]; at 50.0 µM 34.3% | [5]; [7] 0% | [5]; [8] 49% | [5]; at 50.0 µM 57.5% | [6]; [7] 1% | [6]; [8] 61%
active: [1]; at 50.0 µM 85.6% | [3]; at 50.0 µM 85.5% | [6]; at 50.0 µM 73.2%

COc1ccc(/C=C/NC=O)cc1
inactive: [1]; [7] -2% | [1]; [8] -1% | [1]; at 50.0 µM -17.2% | [2]; [7] -3% | [2]; [8] 0% | [2]; at 50.0 µM 0.35% | [3]; [7] -2% | [3]; [8] -1% | [3]; at 50.0 µM -9.6% | [4]; [7] -2% | [4]; [8] 4% | [4]; at 50.0 µM -8.25% | [5]; [7] 1% | [5]; [8] 6% | [5]; at 50.0 µM 19.8% | [6]; [7] -3% | [6]; [8] -2% | [6]; at 50.0 µM 28.9%

COc1ccc(C2SC(N)=Nc3c2c(C)nn3C(=O)c2ccc(Cl)cc2)cc1OC (stereo not given)
inactive: [1]; [7] 6% | [1]; [8] 11% | [1]; at 50.0 µM -19.2% | [2]; [7] -10% | [2]; [8] -1% | [2]; at 50.0 µM 14.5% | [3]; [7] -7% | [3]; [8] 0% | [3]; at 50.0 µM 3.85% | [4]; [7] -21% | [4]; [8] 1% | [4]; at 50.0 µM 64.5% | [5]; [7] -18% | [5]; [8] 15% | [5]; at 50.0 µM 16.1% | [6]; [7] -8% | [6]; [8] -15% | [6]; at 50.0 µM -26.6%

CC(c1ccccc1)c1ccc(O)cc1 (stereo not given)
46.9% (inactive) and 86.5% (active): [1]; at 50.0 µM
53.2% (inactive) and 92.3% (active): [6]; at 50.0 µM
6.55% (inactive) and 85.7% (active): [3]; at 50.0 µM
33.2% (inactive) and 81% (active): [2]; at 50.0 µM
inactive: [1]; [7] 0% | [2]; [7] -3% | [2]; [8] 57% | [3]; [7] -1% | [3]; [8] 49% | [4]; [7] 0% | [4]; [8] 56% | [4]; at 50.0 µM 24.6% and 65.2% | [5]; [7] -9% | [5]; [8] 51% | [5]; at 50.0 µM 40.4% and 66.4% | [6]; [7] 0%
active: [1]; [8] 73% | [6]; [8] 90%

O=c1c(Cl)c(Cl)cnn1-c1ccccc1
72.6% (active) and -13.8% (inactive): [6]; at 50.0 µM
inactive: [1]; [7] 33% | [1]; [8] 58% | [1]; at 50.0 µM 30.9% and 6.8% | [2]; [7] 1% | [2]; [8] 22% | [2]; at 50.0 µM 45% and -8.9% | [3]; [7] -6% | [3]; [8] 14% | [3]; at 50.0 µM 35.7% and -2.25% | [4]; [7] 17% | [4]; [8] 19% | [4]; at 50.0 µM 28.1% and 13.8% | [5]; [7] 10% | [5]; [8] 21% | [5]; at 50.0 µM 23.9% and -9.2% | [6]; [7] 8% | [6]; [8] 26%
